# Rows were chosen to be rich in hits. Some 10% of all compounds tested hit in one or more screens of this group.
# ROMK primary – modulates human ROMK potassium channel activity; P48048; Tet-inducible ROMK, thallium flux fluorescence; actives lie on both sides; B-score at 10 µM; 2% of 130,000 active; AID 1918;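 active = signal ratio slope over the read window, or its plate-corrected B-score, at least 3 SD from the plate mean, either direction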;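 note: B-score of the F/F0 ratio slope over 7 to 12 s after thallium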
# Target sequence (P48048 whole entry, looked up): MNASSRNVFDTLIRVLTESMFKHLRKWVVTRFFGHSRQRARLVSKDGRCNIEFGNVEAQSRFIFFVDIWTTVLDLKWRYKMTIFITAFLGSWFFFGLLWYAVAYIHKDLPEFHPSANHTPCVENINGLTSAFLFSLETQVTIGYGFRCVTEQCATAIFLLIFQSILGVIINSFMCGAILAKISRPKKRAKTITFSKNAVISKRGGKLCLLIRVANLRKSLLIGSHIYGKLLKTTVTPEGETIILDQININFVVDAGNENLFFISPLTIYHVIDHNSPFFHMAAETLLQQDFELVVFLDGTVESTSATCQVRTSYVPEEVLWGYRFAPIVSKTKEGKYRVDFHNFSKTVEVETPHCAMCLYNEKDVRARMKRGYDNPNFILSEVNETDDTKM
# HCT116 PTEN-null – growth suppressors of cells with PTEN tumor suppressor deletion; 1.2% of 140,000 active; AID 827; viability, % at 10 µM; HCT116 PTEN-null viability, CellTiter-Glo, 60 h; active compounds read low;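 active = viability at or below a set limit, 4 SD under the median of all tested compounds, cut at about 3.7% in these data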;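 note: PTEN knockout HCT116 line with beta catenin targeted HCT116 as companion control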
# bCat KO growth – beta-catenin-lacking colon tumor cell growth suppression; viability, % at 10 µM; 1.5% of 140,000 active; HCT116 beta-catenin knockout viability, CellTiter-Glo, 60 h; active compounds read low;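 active = viability at or under a set limit, the compound median less 4 SD, cut at about 6% in these data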;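 note: 0% = Hyamine 1622 control at 20 µM and 100% = untreated cell control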
# Insulin prom inh – TRM-6 insulin promoter activity inhibition; TRM-6 cells (human fetal islet line), insulin promoter-eGFP reporter, imaging; reporter expression induced with tamoxifen; inhibition, % at 2 µM; 0.9% of 130,000 active; AID 1273;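 active = inhibition above the mean plus 3 SD, with well images judged a real hit on visual review, cut at about 60% in these data, passing the limit was not always enough; inconclusive = inhibition over the cutoff but images rejected on review; inactive = inhibition not above the cutoff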
# p97 inhibitor – blocks human p97 ATPase activity | P55072 | recombinant p97 ATPase, Kinase-Glo ATP luminescence, 3 h | inhibition, % at 8 µM | 0.42% of 220,000 active | AID 1481; in the data active = inhibition above about 15%;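 note: 0% = DMSO vehicle and 100% = wells lacking enzyme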
# L major viab – reduces viability of Leishmania major promastigotes | 9% of 200,000 active | resazurin fluorescence viability | inhibition, % at 10 µM; in the data active = inhibition above about 50%;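 note: promastigotes grown with compound for 44 hours at 28 °C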
# ROMK retest – human ROMK channel modulation, retest confirmation; shares compounds with ROMK primary; ROMK thallium flux, fluorescence ratio; active compounds read low; normalized thallium flux (F/F0 slope) at 10 µM; 54% of 3,000 active;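 active = Flux at 10 µM at least 3 SD below or above vehicle control mean in one or both replicates; inconclusive = no clear call, values can overlap the other calls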
# * = called active by the depositor; i = inactive; ? = inconclusive; . = not tested or not shown.
SMILES,ROMK primary,HCT116 PTEN-null,bCat KO growth,Insulin prom inh,p97 inhibitor,L major viab,ROMK retest
CSc1nc(-c2ccco2)nn1S(C)(=O)=O,.,105,95,45,3,-6,.
CCS(=O)(=O)c1ccc2c(c1)N(S(=O)(=O)c1ccc(Cl)cc1)CC(C(=O)O)O2 (centres undefined),-0.065,.,.,.,1,-4,.
CC/C(=N/Nc1cccc(C)c1)c1cnnc(SC)n1,-4.1*,63,62,-42,-4,26,?
O=C(O)CCCCCCC1C(=O)NC(=O)N1CCC(O)C1CCCCC1 (centres undefined),4*,95,98,-26,4,-8,?
Cc1ccc(NC(=O)N[C@H](C(=O)O)C(C)C)c(C)c1,-0.0029,.,.,.,1,.,.
CCOC(=O)c1nc(C)sc1-c1ccnn1S(=O)(=O)c1cccc(Cl)c1,.,.,.,.,5,.,.
COC(=O)c1ccc(OC(=O)C23CCC(C)(C(=O)O2)C3(C)C)cc1 (centres undefined),.,.,.,.,1,-7,.
Cc1cccc(OCC(=O)Nc2ccccc2C(=O)N2CCOCC2)c1,3.1*,90,91,13,-5,-5,?
O=C(CCc1ccc(Oc2cc([N+](=O)[O-])cc([N+](=O)[O-])c2)cc1)N1CCCCCC1,-2.9*,81,89,-57,-3,98*,0.064*
CC(=O)Nc1ccc(S(=O)(=O)N2CCN(CC(=O)N3CCOCC3)CC2)cc1,.,.,.,.,6,.,.
CC(=O)Oc1oc(-c2ccccc2)nc1C=Nc1ccc(N(C)C)cc1,.,.,.,.,-2,.,0.06*
Cc1nc(NC(=O)/C=C/c2ccccc2)sc1C(=O)N1CCCCC1,0.085,.,.,-13,-7,1,.
Cc1ccc(C(=O)NCC(=O)OCC(=O)Nc2ccccc2C#N)s1,-0.39,.,.,.,-8,-3,.
Cc1ccc(CC(NC(=O)c2ccccc2)C(=O)NC(CC(C)C)C(=O)O)cc1 (centres undefined),0.5,.,.,.,2,36,.
Cc1cc(C)c2c(n1)nn1c(NCCCN(C)C)cc(C)nc21,.,88,82,.,3,16,.
COc1cc(Cl)c(C)cc1NC(=O)CNC(C)c1ccccc1OC (centres undefined),-4*,.,.,-58,-2,34,0.061*
O=C(O)c1cccc2c1C(=O)c1ccccc1C2=O,-2.4*,.,.,.,3,-2,0.087
COc1ccc(O[C@H]2C=C[C@@H](c3ccccc3)O[C@@H]2CO/N=C(\C)CCC(=O)OC[C@H]2O[C@H](c3ccccc3)C=C[C@@H]2Oc2ccc(OC)cc2)cc1,-0.24,82,74,-24,4,-5,.
COc1ccc(CCN2C(=S)N(C)C(=O)C2CC(=O)Nc2ccc(OC)cc2)cc1 (centres undefined),-0.12,.,.,-13,-1,12,.
COc1cccc(C(=O)OCCN2CCOCC2)c1,0.017,.,.,.,-1,-4,.
CCN(CC)S(=O)(=O)c1ccc(C(=O)Nc2nnc(COC)o2)cc1,1.2,.,.,.,0,-7,.
CC(=O)Nc1nc(-c2ccc([N+](=O)[O-])cc2)cs1,-0.72,.,.,8,2,-8,.
CCN(CC)S(=O)(=O)c1ccc2c(c1)N(CC(=O)Nc1cccnc1Cl)C(=O)CO2,-0.34,.,.,14,1,0,.
COc1ccccc1-c1cc(C(F)(F)F)nc(N2CCCC2)n1,-0.72,91,87,.,-7,14,.
Cc1c(/C=N\NC(=O)c2csc3ccccc23)cnn1C,.,82,83,-43,5,-2,.
SMILES,ROMK primary,HCT116 PTEN-null,bCat KO growth,Insulin prom inh,p97 inhibitor,L major viab,ROMK retest
CCOC(=O)C(=Cc1ccc(-n2cncn2)cc1)C(=O)OCC,-5.1*,.,.,.,2,77*,0.063*
N#C/C(=C\c1ccc(OCc2cccc(C(=O)O)c2)cc1)C(=O)NCc1ccco1,.,.,.,.,13,.,0.039*
CC1C/C(=C/c2ccncc2)C(=O)/C(=C/c2ccncc2)C1 (centres undefined),-1.8*,.,.,i,1,101*,0.05*
Cc1[nH]c2ccccc2c1CN1CCN(c2ccccn2)CC1,-3.7*,.,.,.,2,.,0.065*
Cc1ccc(C(=O)N/C(=C/c2ccc(-c3cc(C(F)(F)F)ccc3Cl)o2)C(=O)NCc2cccnc2)cc1,-0.95,61,63,.,3,30,.
Cc1c(N=C/C=C2\N(C)c3ccccc3C2(C)C)c(=O)n(-c2ccccc2)n1C,.,83,88,.,2,10,.
Cc1ccc(-c2nc(N/N=C/c3cccnc3)c3ccccc3n2)cc1,-0.27,79,73,65,-53,-3,.
Cc1cc(Cl)c(OCCCn2ccnc2)c(Br)c1,-1.5,99,80,0,4,17,.
O=C(Nc1sc2c(c1C(=O)c1ccccc1)CCCC2)c1cccnc1,-3.7*,91,105,26,5,33,0.068*
COc1ccccc1-c1cc(C(F)(F)F)nc(S(C)(=O)=O)n1,-3.9*,38,2.6*,9,-7,27,0.06*
Cc1cc(C)n(-c2nc(Nc3ccccc3)nc(-n3nc(C)cc3C)n2)n1,-0.69,97,92,6,3,-6,.
c1ccc2c(c1)CCN(c1ncnc3c1[nH]c1ccccc13)C2,-2.9*,15,8,.,.,.,0.06*
COc1cccc(/C=C/C(=O)c2c(O)cc(C)oc2=O)c1O,-5.9*,62,54,-26,1,97*,0.057*
Cc1ccc(OCCNC(=O)C(=O)NCc2ccco2)cc1,3*,.,.,.,-1,-6,0.1*
COC(=O)COc1ccc(-c2ccc(F)cc2)cc1C=O,4.7*,.,.,-450,5,10,?
Cc1cc(F)ccc1N1CCC(N2CCN(CCC(C)C)C(CCO)C2)CC1 (centres undefined),-2.8*,.,.,.,-7,95*,0.058*
C=CCN1C(c2cccc(C(F)(F)F)c2)=CS/C1=C(/C#N)c1nnc(N2CCOCC2)n1-c1ccccc1,-4.6*,53,53,-12,-5,43,0.047*
Cc1ccc(C(=O)NNC(=S)Nc2cccc(Cl)c2Cl)cc1[N+](=O)[O-],4.3*,101,89,.,3,-3,0.091
COC(=O)N/N=C/c1cc(C)n(-c2ccc(Br)cc2)c1C,.,.,.,.,6,.,0.088
CC1(C)CC(=O)C(C=NCC2CCN(C(=O)Cc3ccccc3)CC2)=C(O)C1,-3.8*,.,.,8,2,-3,0.084
CCOC(=O)c1oc2nc3c(cc2c1N)COC(C)(C)C3,3.5*,119,95,.,5,-2,0.078
CC1(C)Cc2c(c(-c3ccco3)[nH]c(=O)c2C#N)CS1,-3.7*,90,102,25,7,18,0.078
CCOC(=O)C1CCN(C(=O)CSc2ccccc2Cl)CC1,-0.012,.,.,.,-5,-1,.
O=C(Nc1nccs1)c1cc(Cl)nc2ccccc12,.,.,.,.,10,.,0.078
COCCCNC(=O)/C(C#N)=C/c1ccc(F)cc1,-3.9*,.,.,.,3,43,0.052*
CCOC(=O)N1CCC(NC(=O)C2CCN(S(=O)(=O)N3CCC(C)CC3)CC2)CC1,-0.35,83,84,.,0,4,.

# Screening data (PubChem)
